Source: PubChem
Hits are enriched below; roughly 5.9% of the tested compounds scored in any of these assays.
VP16 counter: VP16 counterscreen qHTS for inhibitors of ROR gamma transcriptional activity; Drosophila S2 Gal4-VP16 UAS-luciferase, luminescence, 20 h; Potency, µM (titrated, usually from 53.6 µM), for the others: top-dose activity, negative = inhibition, actives largely listed as inhibitors; actives 3.5% (n = 310,000); AID 2546, 2010;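 further: Gal4-VP16 expression switched on by copper sulfate through the metallothionein promoter; on the % scale 0 is the no-effect control and ±100 the full control effect; nearly all actives have a fitted effect of over 50% in size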
RORg inh: qHTS for inhibitors of ROR gamma transcriptional activity; Nuclear receptor ROR-gamma (Mus musculus), P51450; Drosophila S2 Gal4-RORgamma UAS-luciferase reporter, 20 h; Potency, µM (highest dose often 53.6 µM), without a hit: at the top dose activity change, negative = inhibition, hits mostly inhibitors; actives 5.4% (n = 310,000); AID 2551, 2010; further: on the % scale 0 is the no-effect control and ±100 the full control effect; nearly all actives have a fitted effect of over 60% in size
Target sequence (P51450 whole entry, looked up, the tested form may be a part): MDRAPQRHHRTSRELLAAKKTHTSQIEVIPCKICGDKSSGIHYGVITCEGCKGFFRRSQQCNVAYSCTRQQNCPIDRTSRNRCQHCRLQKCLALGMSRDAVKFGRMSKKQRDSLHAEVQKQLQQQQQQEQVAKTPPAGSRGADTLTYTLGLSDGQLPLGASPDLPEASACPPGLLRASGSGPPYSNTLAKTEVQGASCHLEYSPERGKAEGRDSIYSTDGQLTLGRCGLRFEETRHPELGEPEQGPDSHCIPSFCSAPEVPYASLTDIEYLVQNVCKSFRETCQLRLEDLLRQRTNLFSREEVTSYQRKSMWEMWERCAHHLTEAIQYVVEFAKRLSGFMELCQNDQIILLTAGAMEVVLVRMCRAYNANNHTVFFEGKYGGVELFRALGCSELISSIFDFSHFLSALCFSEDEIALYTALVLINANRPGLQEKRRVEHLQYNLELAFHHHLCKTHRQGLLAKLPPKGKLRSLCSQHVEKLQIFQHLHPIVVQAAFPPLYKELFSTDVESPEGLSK
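Stable Schneider cell line, Gal4 DNA-binding domain fused to ROR gamma, UAS-luciferase. Cmpd 1 hr RT → CuSO4 700 uM final → 20 hr RT → luciferase reagent 10 min → luminescence.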
GLP-1R agonist: qHTS of GLP-1 Receptor Agonists. actives 0.007% (n = 380,000). Potency, µM (series often up to 45.6 µM), for inactives: top-dose activation, actives largely listed as activators. Glucagon-like peptide 1 receptor (Homo sapiens), P43220. HEK293 GLP-1R CRE-luciferase, luminescence, 4-6 h; cells express a hypersensitive GLP-1R form. AID 624172, 2012; further: % of control where 0% means no effect
GLP-1R inv ag: qHTS of GLP-1 Receptor Inverse Agonists (Inhibition Mode). Glucagon-like peptide 1 receptor (Homo sapiens), P43220. actives 1.6% (n = 410,000). HEK293 GLP-1R CRE-luciferase, luminescence, 24 h; GLP-1R form is constitutively active. Potency, µM (titrated, usually from 38.3 µM), for inactives: at the highest dose activity change, negative = inhibition, usual class: inhibitors. AID 624417, 2012; further: on the % scale 0 is the no-effect control and ±100 the full control effect; nearly all actives have a fitted effect of over 55% in size
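Readout was luciferase luminescence, measured 12 min after detection reagent at room temperature. Beforehand, GLP-1R reporter HEK293 cells had sat 12 h, then received compounds for 24 hr at 37 deg C.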
HEK293 tox: qHTS of GLP-1 Receptor Inverse Agonists: Cytotox Screen | HEK293 cAMP-luciferase reporter cells, luminescence, 24 h | Potency, µM (highest dose often 38.3 µM), for inactives: at the highest dose activity change, negative = inhibition, hits mostly inhibitors | actives 0.13% (n = 410,000);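 further: loss of luciferase light is scored as toxicity; on the % scale 0 is the no-effect control and ±100 the full control effect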
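Here, cytotoxicity is scored as loss of luminescence. The MLSMR collection was tested on cells seeded in medium containing 10% Nu serum, with a 24 hr compound exposure preceded by 12 hours of culture.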
Starred values were filed as active, the others as inactive; ? = inconclusive; . = no result shown; [ ] = dose if it differs, or a comment. The call rests on the fitted dose curve; in most records, active means well fitted curve in the direction sought with a large enough effect; inconclusive means small, poorly fitted or top-dose-only effect, or another doubt; inactive means no such curve, though single readings can be large; an effect the other way counts as inactive or inconclusive. Potency means the concentration at half of the fitted maximal effect.

SMILES | VP16 counter | RORg inh | GLP-1R agonist | GLP-1R inv ag | HEK293 tox
CN1C(=O)[C@H]2[C@@H](c3ccc(C(F)(F)F)cc3)N[C@]3(CCCN(Cc4ccc(Cl)cc4)C3=O)[C@H]2C1=O | . | . | 0% | 11µM* | -32%
Cc1sc2ncnc(SCC(=O)c3ccc(Cl)s3)c2c1C | -10% | 37% | . | . | .
Cc1onc(-c2ccccc2Cl)c1C(=O)NC(C)c1ccccc1 (stereo not drawn) | -19% | -24% | 0% | -15% | 6%
CCN(C(=O)Cn1c(=O)n(Cc2ccc3c(c2)OCO3)c(=O)c2ccc(C(=O)NC3CCCCC3)cc21)c1cccc(C)c1 | . | . | -1% | -22% | 0%
NC(=O)C(c1ccc(F)cc1)c1ccc(C(=O)c2ccccc2)cc1 (stereo not drawn) | -2% | ? | -1% | ? | -7%
O=S(=O)(c1ccccc1)N1CCN(c2cc(-c3ccccc3)nc3ncnn23)CC1 | 5.6µM* | ? | -5% | 0% | 9%
Cc1cccc(NC(=O)c2cc(S(=O)(=O)c3ccccc3)ccc2Cl)c1 | 7% | 15% | -20% | 8.9µM* | -10%
O=C(CSc1nc(=O)[nH]c2c1CCCC2)NCc1ccc(F)cc1 | . | . | . | 11% | 0%
O=C1OCC2=C1C(c1cccc(Cl)c1)CC(=O)N2c1ccc(C(F)(F)F)cc1 (stereo not drawn) | . | . | -2% | -11% | -6%
O=C(CN1CCCN(S(=O)(=O)c2ccc(Br)cc2)CC1)Nc1cccc(C(F)(F)F)c1 | . | . | . | ? | -2%
CCCOc1ccc(N2C(=O)CC(N(CCc3ccc(OC)c(OC)c3)C(=S)Nc3ccccc3)C2=O)cc1 (stereo not drawn) | -1% | 36% | -4% | 5.6µM* | -21%
Cc1ccc2nsnc2c1NC(=O)c1ccc([N+](=O)[O-])cc1 | ? | 7.9µM* | 1% | 13% | -4%
Cc1cc(NC(=O)c2cc(-c3ccccc3)on2)no1 | -1% | 22% | -7% | 7% | 2%
CCOC(=O)N1CCC(=NNC(=O)c2ccccc2F)CC1 | 24% | -1% | -2% | -9% | 12%
CCN(CC)S(=O)(=O)c1cccc(NC(=O)C(=O)c2c(-c3ccccc3)cc3ccccn23)c1 | -1% | 7.9µM* | -1% | ? | -8%
Cc1ccc(-c2cc(C(=O)N3CCCC3)no2)cc1 | 7.1µM* | 11µM* | -13% | 4µM* | 11%
Clc1ccc(OCCSCc2nc3ccccc3[nH]2)cc1 | 5µM* | 5µM* | 2% | ? | -2%
Cc1nc([N+](=O)[O-])c(Br)n1CC(=O)c1ccc(F)cc1 | -14%[10 µM] | 7.9µM* | 1% | ? | -27%
CCc1ccccc1Nc1nc2ccccc2n1CC | ? | 14µM* | 8% | -15% | -4%
CCOC(=O)c1noc2ncnc(N3CCN(c4cccc(C(F)(F)F)c4)CC3)c12 | . | . | . | ? | 4%
Cc1nc(Nc2ccc(C(=O)O)cc2)nc(Nc2ccc(C(=O)O)cc2)c1[N+](=O)[O-] | -7% | ? | -1% | 12% | -2%
CCOC(=O)N1CCN(Cc2cc(Cl)c3cccnc3c2O)CC1 | 0.089µM* | 0.13µM* | 24% | ? | ?
COc1ccc(NC(=S)Nc2ccccc2C(F)(F)F)cc1 | ? | 11µM* | 7% | 10% | -16%
Cc1ccc(-c2n[nH]c(=S)n2/N=C/c2ccncc2)cc1 | ? | 11µM* | 0% | -31% | -5%
Cc1ccc(C)c(-n2c(-c3ccc4c(c3)OCO4)n[nH]c2=S)c1 | 0% | 7% | 2% | ? | -25%
SMILES | VP16 counter | RORg inh | GLP-1R agonist | GLP-1R inv ag | HEK293 tox
COc1ccc(NC(=O)Cn2nc(-c3ccccc3)c3cnc4ccc(C)cc4c32)cc1 | . | . | . | 14% | 21%
O=C(CCCc1ccc(-c2ccccc2F)cc1)Nc1ccc(O)cc1 | 4.5µM* | 1.6µM* | . | . | .
O=C(CSc1cccc2cccnc12)Nc1cccc(S(=O)(=O)N2CCOCC2)c1 | -10% | 39% | 3% | 26% | 8%
CCC(=O)N1CCc2cc(S(=O)(=O)CCC(=O)N3CCN(c4ccccc4Cl)CC3)ccc21 | . | . | -1% | -3% | -3%
CCCc1nc2c(=O)n(C)c(=O)nc-2n(C)n1 | 2.8µM* | 1.4µM* | -5% | ? | ?
CCCOCC(C)O (stereo not drawn) | 1% | 1% | . | . | .
Cc1ccc(-c2cnn3c(N4CCOCC4)cc(C)nc23)cc1 | -18% | -38% | 4% | -17% | 2%
COc1ccc(C)cc1NS(=O)(=O)c1ccc(NC(=O)CN(c2cc([N+](=O)[O-])ccc2C)S(C)(=O)=O)cc1 | -10% | -15% | -11% | 1.8µM* | -9%
CC(C)[C@H](NC(=O)[C@H](CC(=O)O)NC(=O)CNC(=O)[C@@H](N)CCCN=C(N)N)C(=O)O | 5% | 5% | . | . | .
O=C(Nc1ncnc2sc3c(c12)CCCC3)c1ccncc1 | 11µM* | ? | 8% | 1% | 0%
COc1ccc([C@H]2/C=C\CN(C(=O)C3CCCC3)[C@@H](C)C(=O)N2Cc2ccc(F)cc2)cc1 | . | . | 1% | ? | -15%
Cc1sc2nc(CN(C(=O)NC3CCCCC3)C3CCCC3)[nH]c(=O)c2c1C | 14µM* | 8.9µM* | 3% | -10% | -22%
CCN(c1ccccc1)S(=O)(=O)c1cccc(C(=O)NCC2(N(C)C)CCCCC2)c1 | . | . | -2% | 10µM* | -1%
CCOC(=O)N1CCN(C(=S)NC(=O)c2ccc(Br)cc2)CC1 | 1.3µM* | 0.56µM* | 0% | -31% | ?
CC1(c2ccc3ccccc3c2)NC(=O)N(CC(=O)NCc2cccs2)C1=O (stereo not drawn) | -6% | ? | -6% | -18% | -6%
CCCCC(=NCCc1c(C)[nH]c2ccccc12)C1=C(O)CC(c2ccccc2)CC1=O (stereo not drawn) | -5% | ? | -2% | ? | ?
CCc1ccc2oc(C(=O)NCCc3ccc(OC)c(OC)c3)cc(=O)c2c1 | . | . | . | -12% | -1%
CCOC(=O)C1(Cc2ccc(Cl)cc2)CCN(C(C)Cc2ccc(O)c(OC)c2)CC1 (stereo not drawn) | 16µM* | -12% | -2% | ? | ?
CN(C)C(=O)c1ccc(-c2ccc3ncnc(NCc4ccccc4)c3c2)cc1 | 12% | 23% | . | . | .
CC(C)n1c(=S)[nH]c2scc(-c3cccs3)c2c1=O | -12% | ? | -6% | ? | ?
COc1ccc(-c2cc(C(=O)NC3=NCCS3)c3ccccc3n2)cc1OC | 1% | ? | ? | 39%[7.66 µM] | -3%[7.66 µM]
CCOC(=O)c1scc(-c2ccc(C)cc2)c1S(=O)(=O)N1CCN(c2ccccc2F)CC1 | . | . | . | 7.9µM* | 34%
Cc1nn2c(NCCN(C)C)c3c(nc2c1-c1ccccc1)CCCC3 | 0.45µM* | ? | 28% | ? | -39%
NC(=S)NN=C(c1ccc(F)cc1)C1CC1 | . | . | -5% | ? | 10µM*
CC(C)(C)OC(=O)NCCCCCNC(=O)c1nc[nH]c1C(=O)N1CCN(c2ccccc2)CC1 | . | . | 9% | 5% | 0%
Cc1[nH]c2ccc(C(=O)N3CCN(c4ccccc4Cl)CC3)cc2c1C | 3% | 8% | -1% | ? | 0%
